Measurements: the supplement of paper PMC10646978
± gives the standard deviation.

Key:
Settings in all cases: modulator concentration 10 µM
[1] = system: RAW-Dual (murine macrophage reporter line); experiment: NF-kB reporter (SEAP) activity fold change vs agonist alone; higher = enhanced NF-kB activity
In short: (§1)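 RAW-Dual murine macrophage reporter cells were seeded at 50 000 per well in 384-well plates and pre-incubated 1 hour at 37 °C with compound pin-transferred to 10 μM final. After 1 hour, a PRR agonist was added and cells incubated overnight. Supernatant NF-κB (SEAP, QUANTI-Blue, 620 nm absorbance) and IRF (Lucia luciferase, QUANTI-Luc, luminescence) signals were divided by the mean agonist-only control on the same plate to give fold change. Two replicate plates were averaged, with errors by propagation.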

[2] = system: RAW-Dual (murine macrophage reporter line); experiment: IRF reporter (Lucia luciferase) activity fold change vs agonist alone; higher = enhanced IRF activity
In short: as §1

[3] = system: RAW-Dual (murine macrophage reporter line); experiment: viability score (confluency relative to resting cells, overnight) (fraction); higher = more viable, active = viable (0.7 or more)
In short: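 In 384-well plates, RAW-Dual macrophages received compound at a final 10 μM overnight. Two confluency masks were then made with IncuCyte software from IncuCyte images of all imaged wells. The viability score is defined as confluency relative to resting cells. Passing the cutoff required both masks to lie above 70% of resting cells.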

[4] = agonist: CpG ODN 1826 0.5 ug/mL

| Structure (SMILES) | NF-kB reporter [1, 4] | NF-kB reporter ([1]; agonist: LPS 0.1 ug/mL) | NF-kB reporter ([1]; agonist: MPLA […]) | IRF reporter ([2]; agonist: 3'3'-cGAMP 10 ug/mL) | IRF reporter ([2]; agonist: LPS 0.1 ug/mL) | IRF reporter ([2]; agonist: MPLA […]) | viability score [3] |
| --- | --- | --- | --- | --- | --- | --- | --- |
| N=C1NC(=O)C(=Cc2ccc(-c3cccc(Cl)c3)o2)S1 | 0.688 ± 0.091 | 0.695 ± 0.048 | 1.77 ± 0.11 | 1.39 ± 0.11 | 1.17 ± 0.14 | 2.82 ± 0.65 | 0.932 (active) |
| O=C(/C=C/C=C/c1ccc2c(c1)OCO2)N1CCCCC1 | 0.974 ± 0.093 | 1 ± 0.097 | 1.17 ± 0.062 | 0.842 ± 0.052 | 1.04 ± 0.16 | 1.07 ± 0.26 | 1.03 (active) |
| Cc1c(NC(=S)NC(=O)c2ccccc2[N+](=O)[O-])cccc1-c1nc2ccccc2o1 | 0.898 ± 0.074 | 1 ± 0.073 | 1.05 ± 0.11 | 0.649 ± 0.093 | 1.04 ± 0.15 | 1.07 ± 0.31 | 1 (active) |
| COc1ccc(-c2[nH]c(-c3ccccc3)nc2SCC(=O)NC2CCCC2)cc1 | 0.875 ± 0.061 | 1.07 ± 0.069 | 1.64 ± 0.11 | 0.892 ± 0.03 | 1.09 ± 0.095 | 1.11 ± 0.1 | 1 (active) |
| Cc1ccc(-n2c(C)cc(C=NNC(=O)CN3CCOCC3)c2C)c(C)c1 | 0.928 ± 0.084 | 1.11 ± 0.1 | 1.09 ± 0.097 | 0.822 ± 0.024 | 1.09 ± 0.19 | 1.07 ± 0.082 | 1 (active) |
| CCN(CC)C(=O)/C(C#N)=C/c1cc(O)c(O)c([N+](=O)[O-])c1 | 1.23 ± 0.23 | 1.08 ± 0.45 | 0.864 ± 0.055 | 0.905 ± 0.035 | 1.22 ± 0.43 | 1.11 ± 0.095 | 0.992 (active) |
| CCOCCn1c(N2CCCN(C)CC2)nc2ccccc21 [Prestw-1274] | 0.77 ± 0.17 | 1.24 ± 0.17 | 1.03 ± 0.08 | 1.01 ± 0.027 | 1.19 ± 0.21 | 1.44 ± 0.15 | 0.996 (active) |
| CCN(CC)CCNc1ccc(CO)c2sc3ccccc3c(=O)c12 [Prestw-355] | 0.178 ± 0.01 | 0.705 ± 0.065 | 1.09 ± 0.14 | 0.408 ± 0.024 | 0.964 ± 0.13 | 1.97 ± 0.17 | 0.907 (active) |
| CC(C)Oc1ccc(C(=O)N2CCC(c3ccccc3)S(=O)(=O)CC2)cn1 (configuration not stated) | 1.06 ± 0.08 | 0.861 ± 0.13 | 0.998 ± 0.052 | 0.921 ± 0.054 | 1.03 ± 0.049 | 0.968 ± 0.13 | 0.989 (active) |
| COc1cc2c(cc1OC)C(=O)C(CC1CCN(Cc3ccccc3)CC1)C2 (configuration not stated) | 0.586 ± 0.14 | 0.954 ± 0.058 | 1.05 ± 0.066 | 0.797 ± 0.027 | 0.813 ± 0.096 | 0.897 ± 0.11 | 0.99 (active) |
| O=C(c1ccc(OC(F)(F)F)cc1)N1CCC(Oc2cnccn2)CC1 | 1.05 ± 0.42 | 1.23 ± 0.061 | 1.04 ± 0.066 | 0.902 ± 0.03 | 1.19 ± 0.13 | 1.28 ± 0.13 | 0.996 (active) |
| CCCC1CC(C(=O)NC(C(C)O)C2OC(SC)C(O)C(O)C2O)N(C)C1.Cl (configuration not stated) | 0.947 ± 0.073 | 0.93 ± 0.072 | 0.924 ± 0.099 | 0.956 ± 0.031 | 1.24 ± 0.11 | 1.32 ± 0.17 | 1.04 (active) |
| CC(=O)CCc1oc2ccc([N+](=O)[O-])cc2c1-c1ccc(C)o1 | 1.04 ± 0.12 | 0.837 ± 0.065 | 0.825 ± 0.084 | 0.817 ± 0.048 | 0.849 ± 0.12 | 0.713 ± 0.17 | 0.973 (active) |
| Ic1ccc(OCCCOc2ncnc3ccccc23)cc1 | 0.781 ± 0.069 | 0.931 ± 0.045 | 1.14 ± 0.12 | 0.963 ± 0.05 | 1.39 ± 0.095 | 1.6 ± 0.2 | 1.02 (active) |
| COC(=O)[C@H](c1ccccc1Cl)N1CCc2sccc2C1.O=S(=O)(O)O | 0.811 ± 0.21 | 0.993 ± 0.28 | 1.06 ± 0.12 | 1.11 ± 0.081 | 1.02 ± 0.29 | 0.955 ± 0.22 | 0.954 (active) |
| O=C(C=Cc1ccc2c(c1)OCO2)NCc1ccccn1 | 0.994 ± 0.16 | 1.08 ± 0.089 | 0.897 ± 0.069 | 0.933 ± 0.041 | 1.27 ± 0.27 | 1.28 ± 0.15 | 0.994 (active) |
| NNC(=O)c1ccncc1 | 1.51 ± 0.21 | 1.33 ± 0.21 | 1.31 ± 0.14 | 0.91 ± 0.028 | 1.42 ± 0.12 | 1.11 ± 0.14 | 0.999 (active) |
| O=c1cc(O)c(Cl)c[nH]1 | 0.953 ± 0.11 | 0.952 ± 0.15 | 1 ± 0.052 | 1.01 ± 0.12 | 0.925 ± 0.033 | 0.839 ± 0.13 | 0.996 (active) |
| FC(F)(F)c1ccnc(NC2CCN(c3ncnc4c3CCCC4)CC2)n1 | 0.884 ± 0.083 | 1.35 ± 0.11 | 1.86 ± 0.081 | 1.21 ± 0.069 | 1.65 ± 0.16 | 1.59 ± 0.18 | 0.318 (inactive) |
| COc1cccc(-c2cc(C(=O)N3CCC(Oc4cc(C)n(C)c(=O)c4)CC3)n(C)n2)c1 | 1.01 ± 0.11 | 0.994 ± 0.1 | 0.983 ± 0.06 | 0.991 ± 0.059 | 0.964 ± 0.066 | 0.938 ± 0.085 | 1 (active) |
| CN(C)[C@@H](CCOc1cccc2ccccc12)c1ccccc1.Cl | 0.603 ± 0.11 | 1.01 ± 0.17 | 0.66 ± 0.044 | 0.47 ± 0.015 | 1.25 ± 0.11 | 0.854 ± 0.068 | 0.178 (inactive) |
| Cc1ccc(CSCCNC(=O)CN(c2cccc(C)c2)S(C)(=O)=O)cc1 | 0.951 ± 0.09 | 1.01 ± 0.056 | 0.99 ± 0.061 | 0.998 ± 0.025 | 1.44 ± 0.2 | 1.15 ± 0.2 | 1 (active) |
| O=C1CCc2cc(OCCCCc3nnnn3C3CCCCC3)ccc2N1 | 1.52 ± 0.27 | 1.24 ± 0.38 | 1.18 ± 0.2 | 1.01 ± 0.043 | 1.32 ± 0.2 | 1.32 ± 0.12 | 0.991 (active) |
| Oc1ccc(OCc2ccccc2)cc1 | 1.78 ± 0.25 | 1.51 ± 0.34 | 1.34 ± 0.095 | 0.665 ± 0.033 | 1.46 ± 0.27 | 1.42 ± 0.17 | 0.832 (active) |
| CS(=O)(=O)N(CC(=O)NCCSCc1cccc(Cl)c1)c1ccc(F)cc1 | 0.742 ± 0.059 | 1.06 ± 0.059 | 0.857 ± 0.07 | 1.2 ± 0.03 | 1.13 ± 0.1 | 0.867 ± 0.26 | 1.01 (active) |
| O=C(NN=Cc1c(O)ccc2ccccc12)c1ccccc1Br | 1.43 ± 0.11 | 1.24 ± 0.091 | 1.14 ± 0.092 | 0.612 ± 0.1 | 1.05 ± 0.074 | 0.873 ± 0.057 | 0.989 (active) |
